Test systems include T-47D breast; BT-549 breast; MDA-MB-435 melanoma; SW-620 colon; MCF7 breast; HCT-116 colon; HCC-2998 colon; KM12 colon.
Assay in all cases: NCI-60 one-dose screen, 48 h (100 = growth as untreated, 0 = no growth, -100 = all killed)
Common to all, as to conditions: 10 µM unless noted

Structures are written as SMILES. This is part of a sample that, as a whole, favours compounds with a hit. Of some 83,000 tested, about 20% had one in any assay.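 Results are percent growth after 48 hours of single-concentration exposure. 100 means growth as in untreated cells, lower positive values show inhibition; negative values down to -100 show cell death.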 A number with no mark means an inactive call. Activity calls are given as the source filed them. The calls were made as follows: active = growth percent below 10; inactive = the rest.

For the compound `CN(C)C(=O)c1cc2cnc(Nc3ccc(-c4csc5c(=O)cc(N6CCNCC6)oc45)cc3)nc2n1C1CCCC1`, the growth in the assay on T-47D breast is 52.1%; in the assay with BT-549 breast, 46.2%; with MDA-MB-435 melanoma, 38.2%; in the assay with SW-620 colon, 0.864% (active); in the assay with MCF7 breast it was 3.93% (active); with HCT-116 colon it was 4.23% (active). Also, the growth in the assay on HCC-2998 colon was -0.6% (active); in the assay on KM12 colon, 13.8%.

`C=C1C(=O)O[C@H]2[C@H]1CC/C(Cn1cc(Cn3ccc4ccccc43)nn1)=C\CC[C@@]1(C)O[C@@H]21`: the growth with T-47D breast is -17.9% (active); in the assay on BT-549 breast it was 58.7%; with MDA-MB-435 melanoma, 19.9%; with SW-620 colon it was -77.1% (active); with MCF7 breast, -73.9% (active); in the assay with HCT-116 colon, -89.5% (active). For the same compound, the growth with HCC-2998 colon is 69%; in the assay on KM12 colon it was 66.5%.

For the compound `Cc1ccc2c(c1)O/C(=C\c1cccc(OCC(=O)c3ccccc3)c1)C2=O`, the growth in the assay on T-47D breast is 87.6%; in the assay on BT-549 breast, 104%; with MDA-MB-435 melanoma it was 96.5%; with SW-620 colon, 102%; in the assay on MCF7 breast it was 74.8%; in the assay with HCT-116 colon it was 84.4%. The growth in the assay on HCC-2998 colon is 130%; with KM12 colon it was 85.3%.

`C=C1CCC2C3(C)COC(c4ccccc4Br)OC3CCC2(C)C1C/C=C1/C(=O)OCC1OC(C)=O` (configuration not stated): the growth was -68.9% (active) with T-47D breast; -74.2% (active) in the assay on BT-549 breast; -38.6% (active) in the assay on MDA-MB-435 melanoma; -73.1% (active) in the assay on SW-620 colon; -68.9% (active) with MCF7 breast; -91% (active) in the assay on HCT-116 colon. Moreover, the growth is 55.4% with HCC-2998 colon and -56.7% (active) with KM12 colon.

Take `O=C(O)c1cccnc1Br`: the growth in the assay on T-47D breast was 85.4%; in the assay on BT-549 breast, 110%; in the assay on MDA-MB-435 melanoma it was 102%; in the assay with SW-620 colon, 110%; with MCF7 breast it was 96.8%; with HCT-116 colon, 98.1%. Further, the growth is 98.5% in the assay on HCC-2998 colon and 113% in the assay on KM12 colon.

In the case of `CCC(c1ccccc1)C(CC)c1ccc(O)c(O)c1` (configuration not stated), the growth with T-47D breast was 80.5%; in the assay with BT-549 breast, 110%; in the assay on MDA-MB-435 melanoma, 95%; with SW-620 colon, 97.3%; in the assay with MCF7 breast, 98.7%; in the assay on HCT-116 colon, 88.2%. For the same compound, the growth in the assay on HCC-2998 colon was 97.5%; with KM12 colon it was 90.9%.

Regarding `S=c1[nH]nc(CSc2ncnc3c2c(-c2ccccc2)cn3-c2ccc(Cl)cc2)o1`, the growth with T-47D breast was 90.6%; in the assay with BT-549 breast it was 107%; with MDA-MB-435 melanoma, 104%; in the assay with SW-620 colon, 95.2%; in the assay on MCF7 breast it was 93.7%; in the assay on HCT-116 colon it was 93.8%. The growth in the assay with HCC-2998 colon was 104%; with KM12 colon, 98.7%.

On to `COc1cccc(-c2nc3sccn3c2-c2ccnc(NCCCNS(=O)(=O)c3ccc(Cl)cc3)c2)c1`, for which the growth in the assay on T-47D breast was 2.4% (active); in the assay with BT-549 breast, 34.4%; in the assay on MDA-MB-435 melanoma, 38.4%; in the assay on SW-620 colon, 58.3%; with MCF7 breast, 34.6%; in the assay with HCT-116 colon it was 44%. Also, the results for the growth in the assay on HCC-2998 colon and in the assay with KM12 colon were 66.5% and 43.5%, respectively.

As to `CCNS(=O)(=O)c1ncnc2nc[nH]c12`, the growth in the assay with T-47D breast is 104%; in the assay on BT-549 breast, 129%; in the assay with MDA-MB-435 melanoma it was 101%; with SW-620 colon, 101%; in the assay on MCF7 breast it was 102%; with HCT-116 colon, 117%. Moreover, the growth in the assay on HCC-2998 colon is 114%; with KM12 colon it was 119%.

As for `NC(CC(=O)O)C(=O)OCc1ccccc1` (configuration not stated), the growth in the assay on T-47D breast is 83.8%; in the assay on BT-549 breast, 108%; with MDA-MB-435 melanoma it was 86.3%; with SW-620 colon it was 107%; with MCF7 breast it was 104%; in the assay on HCT-116 colon it was 96.9%. Besides, the figures for the growth with HCC-2998 colon and with KM12 colon were 104% and 106%, respectively.

Consider `CNC(=O)c1cc(Oc2ccc3nc(NC(=O)Nc4ccc(N5CCC(N(C)C)CC5)cc4)sc3c2)ccn1`, for which the growth with T-47D breast is 78.1%; in the assay on BT-549 breast, 98.7%; with MDA-MB-435 melanoma, 98.8%; with SW-620 colon, 71.6%; in the assay on MCF7 breast, 67.7%; in the assay on HCT-116 colon it was 39%. In addition, the growth was 95.4% in the assay with HCC-2998 colon and 60.4% in the assay with KM12 colon.

As for `COc1ccc(-c2c(C)noc2-c2ccc(O)cc2O)cc1`, the growth was 86.9% in the assay on T-47D breast; 112% in the assay on BT-549 breast; 87.1% with MDA-MB-435 melanoma; 69.5% in the assay on SW-620 colon; 67.6% with MCF7 breast; 77.9% with HCT-116 colon. In addition, the growth is 111% in the assay on HCC-2998 colon and 64.4% in the assay on KM12 colon.

Turning to `CN(C)c1ccc(/C=C(\C#N)c2nc3ccccc3s2)cc1`, the growth in the assay with T-47D breast is 89.4%; in the assay on BT-549 breast, 72.9%; in the assay with MDA-MB-435 melanoma it was 89.1%; in the assay on SW-620 colon, 112%; in the assay with MCF7 breast, 89%; in the assay on HCT-116 colon, 96.8%. The growth in the assay on HCC-2998 colon is 106%; in the assay with KM12 colon, 108%.

`O=C1C2CC=CCC2C(=O)N1CNc1ccc(Cl)cc1` (configuration not stated): the growth in the assay with T-47D breast was 86.2%; in the assay on BT-549 breast it was 84.1%; in the assay with MDA-MB-435 melanoma it was 108%; with SW-620 colon it was 94%; in the assay on MCF7 breast it was 102%; in the assay on HCT-116 colon, 90.1%. Moreover, the figures for the growth in the assay on HCC-2998 colon and with KM12 colon were 98.8% and 104%, respectively.

Source of the values: PubChem BioAssay (NCI).
